Results as given in the supplement of paper PMC6411743.
± gives the standard deviation of the averaged measurements. About 6,200 targets were measured; listed, in parts, are those with the largest changes and a random draw of the rest.

Compound: Nc1ncnc2c1ncn2[C@@H]1O[C@H](COP(=O)(O)OP(=O)(O)NP(=O)(O)O)[C@@H](O)[C@H]1O [adenylyl imidodiphosphate]
Assay: NP40-soluble protein abundance relative to vehicle (solubility fold change) (ratio); higher = more soluble protein in presence of AMP-PNP
Summary of the method: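 Across three independent experiments, values are fold changes against the detergent-processed vehicle for each replicate, based on vsn-normalised intensities. The samples were Jurkat crude lysate treated with eight concentrations (0.1 to 10 mM) for 10 min at room temperature and then 3 min at 37 °C. Lysate was solubilised with 0.8% NP40 and benzonase, ultracentrifuged, and the supernatant analysed by TMT-labelled LC-MS/MS.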

Sequence of UniProt P40222 (P40222 whole entry): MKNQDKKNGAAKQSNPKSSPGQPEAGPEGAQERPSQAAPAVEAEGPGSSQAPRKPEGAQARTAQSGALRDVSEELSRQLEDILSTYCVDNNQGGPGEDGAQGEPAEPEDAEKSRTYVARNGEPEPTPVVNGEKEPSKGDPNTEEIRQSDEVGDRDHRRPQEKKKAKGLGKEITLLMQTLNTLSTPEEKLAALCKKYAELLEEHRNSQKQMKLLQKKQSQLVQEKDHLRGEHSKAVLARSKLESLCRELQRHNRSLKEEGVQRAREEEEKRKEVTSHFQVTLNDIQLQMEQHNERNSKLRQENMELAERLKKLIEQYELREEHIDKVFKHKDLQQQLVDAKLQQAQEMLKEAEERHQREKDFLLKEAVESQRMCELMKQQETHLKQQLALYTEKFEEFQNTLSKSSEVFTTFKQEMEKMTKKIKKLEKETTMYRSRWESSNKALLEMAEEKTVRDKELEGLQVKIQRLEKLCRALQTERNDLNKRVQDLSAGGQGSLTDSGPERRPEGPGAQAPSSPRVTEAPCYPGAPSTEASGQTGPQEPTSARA
Sequence of UniProt P04049 (P04049 whole entry): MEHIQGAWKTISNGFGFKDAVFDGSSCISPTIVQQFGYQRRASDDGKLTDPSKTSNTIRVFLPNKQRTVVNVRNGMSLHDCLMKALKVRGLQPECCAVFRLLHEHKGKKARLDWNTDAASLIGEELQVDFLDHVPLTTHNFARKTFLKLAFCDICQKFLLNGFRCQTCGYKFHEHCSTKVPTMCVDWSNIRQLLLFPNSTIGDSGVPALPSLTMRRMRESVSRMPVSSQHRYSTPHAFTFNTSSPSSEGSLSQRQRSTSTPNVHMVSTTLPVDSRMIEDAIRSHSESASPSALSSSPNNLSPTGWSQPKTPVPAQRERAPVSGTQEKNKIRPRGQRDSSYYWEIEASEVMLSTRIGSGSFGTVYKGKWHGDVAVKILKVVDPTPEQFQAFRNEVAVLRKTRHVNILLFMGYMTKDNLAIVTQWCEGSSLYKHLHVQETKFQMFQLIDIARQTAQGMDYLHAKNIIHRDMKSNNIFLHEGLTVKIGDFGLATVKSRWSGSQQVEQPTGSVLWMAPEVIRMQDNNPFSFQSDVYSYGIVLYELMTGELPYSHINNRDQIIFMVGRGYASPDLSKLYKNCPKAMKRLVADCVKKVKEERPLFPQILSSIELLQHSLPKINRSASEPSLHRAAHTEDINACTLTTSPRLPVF
Sequence of UniProt O95602 (O95602 whole entry): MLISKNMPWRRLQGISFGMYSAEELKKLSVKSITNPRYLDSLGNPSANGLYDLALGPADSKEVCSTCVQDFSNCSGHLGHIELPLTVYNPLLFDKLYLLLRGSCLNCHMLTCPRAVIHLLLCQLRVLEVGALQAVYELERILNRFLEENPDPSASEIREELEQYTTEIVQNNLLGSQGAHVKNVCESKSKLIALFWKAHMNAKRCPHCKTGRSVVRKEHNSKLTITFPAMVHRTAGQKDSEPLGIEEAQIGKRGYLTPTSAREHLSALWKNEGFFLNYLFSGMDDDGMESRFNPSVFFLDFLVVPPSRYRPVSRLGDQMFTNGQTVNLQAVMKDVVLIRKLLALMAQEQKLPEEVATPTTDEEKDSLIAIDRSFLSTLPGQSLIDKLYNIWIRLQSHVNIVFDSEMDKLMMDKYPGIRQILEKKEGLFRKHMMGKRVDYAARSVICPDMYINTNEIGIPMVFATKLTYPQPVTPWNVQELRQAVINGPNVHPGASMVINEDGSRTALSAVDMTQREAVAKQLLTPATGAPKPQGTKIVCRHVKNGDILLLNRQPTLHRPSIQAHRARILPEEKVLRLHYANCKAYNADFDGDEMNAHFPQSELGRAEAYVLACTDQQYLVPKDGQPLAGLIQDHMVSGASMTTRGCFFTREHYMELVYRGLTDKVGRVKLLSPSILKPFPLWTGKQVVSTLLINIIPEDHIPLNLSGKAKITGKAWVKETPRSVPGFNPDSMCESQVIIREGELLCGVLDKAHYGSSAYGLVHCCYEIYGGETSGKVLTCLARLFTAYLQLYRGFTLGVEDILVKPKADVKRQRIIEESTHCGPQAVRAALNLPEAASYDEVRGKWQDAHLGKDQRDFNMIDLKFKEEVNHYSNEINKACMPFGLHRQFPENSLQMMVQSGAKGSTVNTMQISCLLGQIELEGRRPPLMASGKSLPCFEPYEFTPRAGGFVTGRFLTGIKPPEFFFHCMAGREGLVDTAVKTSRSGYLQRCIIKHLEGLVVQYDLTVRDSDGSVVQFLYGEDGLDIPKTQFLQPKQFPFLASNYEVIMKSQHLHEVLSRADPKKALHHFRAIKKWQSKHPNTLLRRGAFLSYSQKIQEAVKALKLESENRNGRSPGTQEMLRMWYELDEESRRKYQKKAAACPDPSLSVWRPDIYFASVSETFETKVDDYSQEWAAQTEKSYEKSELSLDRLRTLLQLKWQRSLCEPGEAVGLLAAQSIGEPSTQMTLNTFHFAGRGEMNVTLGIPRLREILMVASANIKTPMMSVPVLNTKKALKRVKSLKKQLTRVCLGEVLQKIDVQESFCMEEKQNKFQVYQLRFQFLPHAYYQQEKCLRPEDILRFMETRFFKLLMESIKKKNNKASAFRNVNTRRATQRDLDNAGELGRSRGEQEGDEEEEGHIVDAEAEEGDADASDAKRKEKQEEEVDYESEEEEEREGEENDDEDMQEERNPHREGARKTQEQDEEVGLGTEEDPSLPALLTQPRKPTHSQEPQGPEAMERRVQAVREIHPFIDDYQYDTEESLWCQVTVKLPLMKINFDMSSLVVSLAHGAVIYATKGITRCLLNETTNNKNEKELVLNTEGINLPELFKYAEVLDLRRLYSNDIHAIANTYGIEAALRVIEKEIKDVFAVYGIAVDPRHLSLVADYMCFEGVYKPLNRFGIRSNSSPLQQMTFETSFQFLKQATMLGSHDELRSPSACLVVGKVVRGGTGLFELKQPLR
Sequence of UniProt P78540 (P78540 whole entry): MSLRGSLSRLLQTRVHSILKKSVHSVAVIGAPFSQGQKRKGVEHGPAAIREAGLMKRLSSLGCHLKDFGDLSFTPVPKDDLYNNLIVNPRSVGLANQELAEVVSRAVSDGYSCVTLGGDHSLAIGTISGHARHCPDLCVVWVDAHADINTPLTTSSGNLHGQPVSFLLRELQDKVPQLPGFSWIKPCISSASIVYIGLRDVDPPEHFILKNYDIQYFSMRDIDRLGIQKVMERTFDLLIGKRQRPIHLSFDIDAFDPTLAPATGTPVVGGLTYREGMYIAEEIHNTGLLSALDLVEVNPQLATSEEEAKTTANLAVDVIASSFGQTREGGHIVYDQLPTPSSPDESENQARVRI
Sequence of UniProt P36405 (P36405 whole entry): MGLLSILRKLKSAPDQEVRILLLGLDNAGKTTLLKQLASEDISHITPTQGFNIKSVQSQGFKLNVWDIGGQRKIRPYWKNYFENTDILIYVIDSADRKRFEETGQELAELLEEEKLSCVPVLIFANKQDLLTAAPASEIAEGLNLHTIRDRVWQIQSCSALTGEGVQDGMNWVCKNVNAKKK
Sequence of UniProt O75616 (O75616 whole entry): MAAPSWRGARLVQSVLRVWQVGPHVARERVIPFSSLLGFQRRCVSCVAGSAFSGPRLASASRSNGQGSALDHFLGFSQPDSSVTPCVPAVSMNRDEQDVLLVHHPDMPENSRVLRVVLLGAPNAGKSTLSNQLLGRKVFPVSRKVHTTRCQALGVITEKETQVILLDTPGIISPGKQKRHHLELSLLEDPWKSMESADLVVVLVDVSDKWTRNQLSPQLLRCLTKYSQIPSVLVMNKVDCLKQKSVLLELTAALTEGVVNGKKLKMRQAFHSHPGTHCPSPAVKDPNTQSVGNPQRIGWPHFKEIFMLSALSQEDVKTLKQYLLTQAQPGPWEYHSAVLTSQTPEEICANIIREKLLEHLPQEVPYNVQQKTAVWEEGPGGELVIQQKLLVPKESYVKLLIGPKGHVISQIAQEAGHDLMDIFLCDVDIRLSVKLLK
Sequence of UniProt P11216 (P11216 whole entry): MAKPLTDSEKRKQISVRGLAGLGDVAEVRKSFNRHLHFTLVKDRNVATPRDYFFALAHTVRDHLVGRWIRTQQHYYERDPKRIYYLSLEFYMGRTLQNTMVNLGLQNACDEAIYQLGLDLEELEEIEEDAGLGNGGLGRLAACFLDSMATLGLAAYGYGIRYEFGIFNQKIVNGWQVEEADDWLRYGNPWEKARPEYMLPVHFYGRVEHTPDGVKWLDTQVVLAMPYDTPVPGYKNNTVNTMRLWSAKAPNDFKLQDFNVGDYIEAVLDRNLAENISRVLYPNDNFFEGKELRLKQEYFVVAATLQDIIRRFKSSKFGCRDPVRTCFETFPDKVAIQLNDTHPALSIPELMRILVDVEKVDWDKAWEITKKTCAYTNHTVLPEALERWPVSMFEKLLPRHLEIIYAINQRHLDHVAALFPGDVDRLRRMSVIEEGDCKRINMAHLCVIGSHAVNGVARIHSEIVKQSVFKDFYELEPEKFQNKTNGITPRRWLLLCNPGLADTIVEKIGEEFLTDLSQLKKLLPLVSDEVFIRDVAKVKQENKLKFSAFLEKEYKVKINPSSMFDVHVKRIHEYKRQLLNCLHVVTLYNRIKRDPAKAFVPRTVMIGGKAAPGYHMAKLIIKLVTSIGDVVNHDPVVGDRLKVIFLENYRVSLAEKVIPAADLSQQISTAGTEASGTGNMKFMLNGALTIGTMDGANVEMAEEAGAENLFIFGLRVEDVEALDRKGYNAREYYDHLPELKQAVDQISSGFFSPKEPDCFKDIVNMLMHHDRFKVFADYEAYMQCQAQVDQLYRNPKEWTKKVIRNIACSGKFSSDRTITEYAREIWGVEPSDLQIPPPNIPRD
Sequence of UniProt Q10589 (Q10589 whole entry): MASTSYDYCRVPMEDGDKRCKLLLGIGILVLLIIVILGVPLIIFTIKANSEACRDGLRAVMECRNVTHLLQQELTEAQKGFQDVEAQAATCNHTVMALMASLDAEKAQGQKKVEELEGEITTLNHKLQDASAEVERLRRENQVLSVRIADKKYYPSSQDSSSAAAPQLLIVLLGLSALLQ
Sequence of UniProt P18859 (P18859 whole entry, one chain of several): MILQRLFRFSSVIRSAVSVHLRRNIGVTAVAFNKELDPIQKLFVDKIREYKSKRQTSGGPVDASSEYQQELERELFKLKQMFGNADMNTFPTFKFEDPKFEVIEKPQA

Target	NP40-soluble protein abundance (concentration: 1mM)	NP40-soluble protein abundance (concentration: 2mM)	NP40-soluble protein abundance (concentration: 4mM)	NP40-soluble protein abundance (concentration: 6mM)	NP40-soluble protein abundance (concentration: 8mM)	NP40-soluble protein abundance (concentration: 10mM)
UniProt O75367|O75367-2|O75367-3	1.01 ± 0.066	1 ± 0.055	1.05 ± 0.075	1.15 ± 0.034	1.26 ± 0.092	1.44 ± 0.049
UniProt Q10589|Q10589-2	1.0272 ± 0.00052	1.04 ± 0.011	1.03 ± 0.025	1.03 ± 0.028	1.05 ± 0.056	1.04 ± 0.048
UniProt Q02078-2|Q02078-4|Q02078-6|Q02078-5	1.0199 ± 0.0007	1.03 ± 0.017	1.023 ± 0.0072	0.98 ± 0.014	0.9784 ± 0.0097	0.98 ± 0.053
CSTF1 (UniProt Q05048)	0.9781 ± 0.0088	0.931 ± 0.075	1 ± 0.015	1 ± 0.015	1.069 ± 0.0036	1.02 ± 0.046
TPM4 (UniProt P67936)	1.21 ± 0.19	1.42 ± 0.15	1.27 ± 0.3	1.35 ± 0.3	1.44 ± 0.047	1.24 ± 0.16
UniProt Q05519|Q05519-2	1.12 ± 0.031	1.18 ± 0.11	1.21 ± 0.088	1.26 ± 0.049	1.34 ± 0.16	1.51 ± 0.2
UniProt P04049|P04049-2	1.03 ± 0.023	1.06 ± 0.037	1.07 ± 0.04	1.05 ± 0.036	1.06 ± 0.033	1.05 ± 0.032
UniProt P23771|P23771-2	0.959 ± 0.029	0.99 ± 0.043	0.9254 ± 0.0013	0.895 ± 0.0095	0.908 ± 0.012	0.908 ± 0.022
UniProt Q01826|Q01826-2	1.03 ± 0.033	1.07 ± 0.05	1.03 ± 0.051	0.985 ± 0.037	0.985 ± 0.026	1.01 ± 0.05
ARL3 (UniProt P36405)	0.9899 ± 0.0033	0.945 ± 0.031	0.995 ± 0.048	0.988 ± 0.052	1.03 ± 0.041	0.99 ± 0.042
RPL7 (UniProt P18124)	0.966 ± 0.094	0.953 ± 0.039	0.962 ± 0.07	0.895 ± 0.056	0.902 ± 0.097	0.985 ± 0.024
UniProt P56282|P56282-3|P56282-2	0.973 ± 0.03	0.933 ± 0.065	0.968 ± 0.026	0.952 ± 0.036	0.942 ± 0.041	0.951 ± 0.045
UniProt P62857	0.941 ± 0.041	0.993 ± 0.078	0.919 ± 0.069	0.837 ± 0.071	0.74 ± 0.057	0.847 ± 0.092
SURF6 (UniProt O75683)	1.05 ± 0.056	1.12 ± 0.092	1.1 ± 0.057	1.17 ± 0.095	1.14 ± 0.12	1.22 ± 0.088
UniProt P62701	0.95 ± 0.063	0.87 ± 0.091	0.879 ± 0.11	0.873 ± 0.065	0.821 ± 0.071	0.851 ± 0.13
UniProt P49750-3|P49750-4	1.07 ± 0.027	1.17 ± 0.077	1.17 ± 0.015	1.23 ± 0.065	1.25 ± 0.07	1.35 ± 0.085
POLR1A (UniProt O95602)	1 ± 0.017	1 ± 0.086	1.07 ± 0.1	1.08 ± 0.12	1.07 ± 0.14	1.11 ± 0.14
PSMC4 (UniProt P43686)	0.906 ± 0.041	0.921 ± 0.06	0.885 ± 0.08	0.871 ± 0.079	0.866 ± 0.082	0.859 ± 0.1

Target	NP40-soluble protein abundance (concentration: 1mM)	NP40-soluble protein abundance (concentration: 2mM)	NP40-soluble protein abundance (concentration: 4mM)	NP40-soluble protein abundance (concentration: 6mM)	NP40-soluble protein abundance (concentration: 8mM)	NP40-soluble protein abundance (concentration: 10mM)
MYL6B (UniProt P14649)	1.02 ± 0.042	1.1 ± 0.053	1.01 ± 0.034	0.987 ± 0.051	0.925 ± 0.041	0.962 ± 0.019
ERAL1 (UniProt O75616)	0.7647 ± 0.0038	0.6675 ± 0.0031	0.716 ± 0.036	0.681 ± 0.011	0.674 ± 0.062	0.636 ± 0.04
RFX1 (UniProt P22670)	1.04 ± 0.016	1.03 ± 0.015	1.03 ± 0.03	1 ± 0.033	1.01 ± 0.025	0.995 ± 0.02
UniProt P15170-2|P15170-3|H3BSV8	0.993 ± 0.025	0.955 ± 0.035	0.96 ± 0.01	0.995 ± 0.012	0.964 ± 0.014	0.968 ± 0.043
VPS26A (UniProt O75436)	0.946 ± 0.045	0.861 ± 0.062	0.895 ± 0.019	0.872 ± 0.032	0.931 ± 0.046	0.829 ± 0.02
METAP1 (UniProt P53582)	1.05 ± 0.046	1.06 ± 0.081	1.16 ± 0.071	1.31 ± 0.046	1.37 ± 0.061	1.38 ± 0.074
TXLNA (UniProt P40222)	1.04 ± 0.059	1.17 ± 0.13	1.08 ± 0.14	1.21 ± 0.15	1.35 ± 0.046	1.2 ± 0.2
UniProt P54136|P54136-2	0.957 ± 0.051	0.888 ± 0.14	0.92 ± 0.1	0.92 ± 0.097	0.945 ± 0.13	0.894 ± 0.16
UniProt P36402-5	0.952 ± 0.025	0.984 ± 0.03	0.924 ± 0.046	0.876 ± 0.025	0.8484 ± 0.0036	0.837 ± 0.015
DBT (UniProt P11182)	0.977 ± 0.14	1.01 ± 0.12	1.01 ± 0.15	0.999 ± 0.2	0.971 ± 0.14	1.03 ± 0.19
UniProt P20073|P20073-2	0.966 ± 0.053	0.996 ± 0.093	0.989 ± 0.069	0.998 ± 0.086	1.04 ± 0.052	0.995 ± 0.096
CCNA2 (UniProt P20248)	1.03 ± 0.042	1.07 ± 0.057	1.01 ± 0.033	1.01 ± 0.028	0.975 ± 0.014	1.04 ± 0.071
HSD17B4 (UniProt P51659)	1.01 ± 0.034	0.967 ± 0.026	1.04 ± 0.041	1.09 ± 0.058	1.12 ± 0.033	1.1 ± 0.034
UniProt P18859|P18859-2|A8MUH2	0.948 ± 0.053	0.899 ± 0.032	0.867 ± 0.062	0.834 ± 0.05	0.825 ± 0.063	0.857 ± 0.026
UniProt P36639|P36639-2|P36639-3|P36639-4	1 ± 0.037	0.988 ± 0.059	1.09 ± 0.085	1.03 ± 0.022	1.07 ± 0.012	1.06 ± 0.065
ARG2 (UniProt P78540)	0.983 ± 0.026	1.02 ± 0.033	1.02 ± 0.033	1.01 ± 0.027	0.997 ± 0.019	0.985 ± 0.038
PYGB (UniProt P11216)	1.06 ± 0.1	1.09 ± 0.15	1.35 ± 0.14	1.43 ± 0.17	1.54 ± 0.24	1.47 ± 0.24
